Key:
[1] = target: ATPase inhibitor, mitochondrial (UniProt Q9UII2); assay: cross-link between two proteins; cross-linking mass spectrometry
[2] = target: Stress-70 protein, mitochondrial (UniProt P38646); assay: as above
[3] = target: Elongation factor Tu, mitochondrial (UniProt P49411); assay: cross-linking mass spectrometry
[4] = target: Large ribosomal subunit protein bL12m (UniProt P52815); assay: cross-linking mass spectrometry
[5] = target: Large ribosomal subunit protein mL45 (UniProt Q9BRJ2); assay: cross-linking mass spectrometry
[6] = target: Leucine-rich PPR motif-containing protein, mitochondrial (UniProt P42704); assay: cross-linking mass spectrometry
[7] = target: 3-hydroxyacyl-CoA dehydrogenase type-2 (UniProt Q99714); assay: cross-link between two proteins; cross-linking mass spectrometry
[8] = target: ATP synthase peripheral stalk subunit OSCP, mitochondrial (UniProt P48047); assay: as above
[9] = target: Acyl-coenzyme A thioesterase 9, mitochondrial (UniProt Q9Y305); assay: as above
[10] = target: Alpha-aminoadipic semialdehyde dehydrogenase (UniProt P49419); assay: as above
[11] = target: Aspartate--tRNA ligase, mitochondrial (UniProt Q6PI48); assay: as above
[12] = target: Delta(3,5)-Delta(2,4)-dienoyl-CoA isomerase, mitochondrial (UniProt Q13011); assay: as above
[13] = target: Elongation factor G, mitochondrial (UniProt Q96RP9); assay: as above
[14] = target: Heat shock protein 75 kDa, mitochondrial (UniProt Q12931); assay: as above
[15] = target: Hydroxyacyl-coenzyme A dehydrogenase, mitochondrial (UniProt Q16836); assay: as above
[16] = target: Isocitrate dehydrogenase [NAD] subunit alpha, mitochondrial (UniProt P50213); assay: as above
[17] = target: NADH dehydrogenase [ubiquinone] 1 alpha subcomplex subunit 5 (UniProt Q16718); assay: as above
[18] = target: Polyribonucleotide nucleotidyltransferase 1, mitochondrial (UniProt Q8TCS8); assay: as above
[19] = target: Presequence protease, mitochondrial (UniProt Q5JRX3); assay: as above
[20] = target: Solute carrier family 25 member 3 (UniProt Q00325); assay: as above
[21] = target: Stomatin-like protein 2, mitochondrial (UniProt Q9UJZ1); assay: as above
[22] = target: Succinate-semialdehyde dehydrogenase, mitochondrial (UniProt P51649); assay: as above
[23] = target: Transcription factor A, mitochondrial (UniProt Q00059); assay: as above
[24] = target: Tyrosine--tRNA ligase, mitochondrial (UniProt Q9Y2Z4); assay: as above
[25] = target: Zeta-crystallin (UniProt Q08257); assay: as above
[26] = target: B-cell receptor-associated protein 31 (UniProt Q61335); assay: as above
[27] = target: Adenylate kinase 2, mitochondrial (UniProt P54819); assay: as above
[28] = target: Cytochrome c (UniProt P99999); assay: as above
[29] = target: Glycerol-3-phosphate dehydrogenase, mitochondrial (UniProt P43304); assay: as above
[30] = target: 14-3-3 protein zeta/delta (UniProt P63101); assay: as above
[31] = target: 2-oxoglutarate dehydrogenase-like, mitochondrial (UniProt Q9ULD0); assay: as above
[32] = target: AP-2 complex subunit mu (UniProt P84091); assay: as above
[33] = target: AP-2 complex subunit sigma (UniProt P62743); assay: as above
[34] = target: SH3-containing GRB2-like protein 3-interacting protein 1 (UniProt Q8VD37); assay: as above
[35] = target: AP-3 complex subunit beta-2 (UniProt Q9JME5); assay: as above
[36] = target: AP-3 complex subunit sigma-1 (UniProt Q9DCR2); assay: as above
[37] = target: ADP-ribosylation factor-like protein 8B (UniProt Q9NVJ2); assay: as above
[38] = target: ADP/ATP translocase 2 (UniProt P51881); assay: as above
[39] = target: Alpha-internexin (UniProt P46660); assay: as above
[40] = target: ATP synthase F(0) complex subunit e, mitochondrial (UniProt P56385); assay: as above

Measured: listed as a hit

Trifunctional enzyme subunit alpha, mitochondrial, P40939, sequence (P40939 whole entry): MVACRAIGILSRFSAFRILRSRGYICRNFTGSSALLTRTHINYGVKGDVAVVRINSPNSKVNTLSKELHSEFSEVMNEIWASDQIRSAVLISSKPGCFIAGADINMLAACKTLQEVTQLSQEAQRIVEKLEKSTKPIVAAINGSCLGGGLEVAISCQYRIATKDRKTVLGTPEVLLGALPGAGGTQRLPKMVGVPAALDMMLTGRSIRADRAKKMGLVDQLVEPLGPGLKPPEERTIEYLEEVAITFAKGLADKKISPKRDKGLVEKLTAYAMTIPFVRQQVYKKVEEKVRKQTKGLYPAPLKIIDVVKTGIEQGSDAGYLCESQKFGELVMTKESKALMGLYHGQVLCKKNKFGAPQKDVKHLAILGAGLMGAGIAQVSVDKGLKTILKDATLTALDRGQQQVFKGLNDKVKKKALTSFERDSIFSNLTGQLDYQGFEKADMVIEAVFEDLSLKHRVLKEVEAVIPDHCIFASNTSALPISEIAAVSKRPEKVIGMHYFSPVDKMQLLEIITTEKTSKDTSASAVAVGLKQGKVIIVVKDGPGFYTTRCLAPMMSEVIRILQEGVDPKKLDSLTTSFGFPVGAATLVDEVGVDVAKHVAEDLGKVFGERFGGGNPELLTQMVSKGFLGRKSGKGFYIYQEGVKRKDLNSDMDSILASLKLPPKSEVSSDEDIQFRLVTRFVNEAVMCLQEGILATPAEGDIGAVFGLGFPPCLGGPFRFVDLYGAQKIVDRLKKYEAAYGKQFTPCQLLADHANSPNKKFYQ
Solute carrier family 25 member 3, sequence (Q00325 whole entry): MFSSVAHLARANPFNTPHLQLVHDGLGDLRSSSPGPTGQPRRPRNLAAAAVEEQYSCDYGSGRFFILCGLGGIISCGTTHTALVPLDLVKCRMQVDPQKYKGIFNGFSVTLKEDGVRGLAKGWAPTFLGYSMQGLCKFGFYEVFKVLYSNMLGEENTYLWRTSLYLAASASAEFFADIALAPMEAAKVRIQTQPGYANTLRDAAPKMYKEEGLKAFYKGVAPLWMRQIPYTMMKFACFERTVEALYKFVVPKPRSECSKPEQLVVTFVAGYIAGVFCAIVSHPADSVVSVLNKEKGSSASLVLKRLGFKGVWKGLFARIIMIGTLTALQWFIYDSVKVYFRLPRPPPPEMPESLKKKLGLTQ
Tyrosine--tRNA ligase, mitochondrial, sequence (Q9Y2Z4 whole entry): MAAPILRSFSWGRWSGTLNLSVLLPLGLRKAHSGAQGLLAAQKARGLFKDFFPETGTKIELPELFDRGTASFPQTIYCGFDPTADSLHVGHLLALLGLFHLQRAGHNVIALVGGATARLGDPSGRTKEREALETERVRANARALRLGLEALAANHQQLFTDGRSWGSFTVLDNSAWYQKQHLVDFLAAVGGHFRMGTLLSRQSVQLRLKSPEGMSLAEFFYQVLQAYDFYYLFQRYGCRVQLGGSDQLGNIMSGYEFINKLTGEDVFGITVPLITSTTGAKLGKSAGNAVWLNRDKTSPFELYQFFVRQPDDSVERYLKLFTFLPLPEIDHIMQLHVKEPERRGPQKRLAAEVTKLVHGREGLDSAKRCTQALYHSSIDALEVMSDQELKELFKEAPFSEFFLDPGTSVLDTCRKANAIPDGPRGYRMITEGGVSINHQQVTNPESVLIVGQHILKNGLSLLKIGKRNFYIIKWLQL
ADP-ribosylation factor-like protein 8B, sequence (Q9NVJ2 whole entry): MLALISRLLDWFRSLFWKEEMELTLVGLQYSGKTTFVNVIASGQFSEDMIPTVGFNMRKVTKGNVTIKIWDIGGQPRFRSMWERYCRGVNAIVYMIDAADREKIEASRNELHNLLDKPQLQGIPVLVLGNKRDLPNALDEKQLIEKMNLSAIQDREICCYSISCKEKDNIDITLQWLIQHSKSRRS
Aspartate--tRNA ligase, mitochondrial, sequence (Q6PI48 whole entry): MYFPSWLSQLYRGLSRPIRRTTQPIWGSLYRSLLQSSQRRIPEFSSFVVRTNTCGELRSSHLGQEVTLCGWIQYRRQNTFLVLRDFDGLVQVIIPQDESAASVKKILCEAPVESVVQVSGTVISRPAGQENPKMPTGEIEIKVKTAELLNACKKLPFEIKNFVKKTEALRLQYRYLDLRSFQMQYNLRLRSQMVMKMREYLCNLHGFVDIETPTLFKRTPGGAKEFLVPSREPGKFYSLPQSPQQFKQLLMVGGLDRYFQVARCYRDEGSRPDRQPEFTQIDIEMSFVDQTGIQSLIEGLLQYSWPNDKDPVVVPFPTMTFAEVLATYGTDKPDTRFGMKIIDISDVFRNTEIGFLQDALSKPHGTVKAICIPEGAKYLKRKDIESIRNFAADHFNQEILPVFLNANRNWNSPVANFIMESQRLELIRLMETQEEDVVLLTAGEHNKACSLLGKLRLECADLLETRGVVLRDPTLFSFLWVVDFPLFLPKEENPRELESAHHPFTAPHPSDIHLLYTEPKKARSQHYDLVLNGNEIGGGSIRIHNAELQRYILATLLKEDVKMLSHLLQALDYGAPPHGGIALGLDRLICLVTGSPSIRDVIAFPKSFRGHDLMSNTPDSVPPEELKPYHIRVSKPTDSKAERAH
Heat shock protein 75 kDa, mitochondrial, sequence (Q12931 whole entry): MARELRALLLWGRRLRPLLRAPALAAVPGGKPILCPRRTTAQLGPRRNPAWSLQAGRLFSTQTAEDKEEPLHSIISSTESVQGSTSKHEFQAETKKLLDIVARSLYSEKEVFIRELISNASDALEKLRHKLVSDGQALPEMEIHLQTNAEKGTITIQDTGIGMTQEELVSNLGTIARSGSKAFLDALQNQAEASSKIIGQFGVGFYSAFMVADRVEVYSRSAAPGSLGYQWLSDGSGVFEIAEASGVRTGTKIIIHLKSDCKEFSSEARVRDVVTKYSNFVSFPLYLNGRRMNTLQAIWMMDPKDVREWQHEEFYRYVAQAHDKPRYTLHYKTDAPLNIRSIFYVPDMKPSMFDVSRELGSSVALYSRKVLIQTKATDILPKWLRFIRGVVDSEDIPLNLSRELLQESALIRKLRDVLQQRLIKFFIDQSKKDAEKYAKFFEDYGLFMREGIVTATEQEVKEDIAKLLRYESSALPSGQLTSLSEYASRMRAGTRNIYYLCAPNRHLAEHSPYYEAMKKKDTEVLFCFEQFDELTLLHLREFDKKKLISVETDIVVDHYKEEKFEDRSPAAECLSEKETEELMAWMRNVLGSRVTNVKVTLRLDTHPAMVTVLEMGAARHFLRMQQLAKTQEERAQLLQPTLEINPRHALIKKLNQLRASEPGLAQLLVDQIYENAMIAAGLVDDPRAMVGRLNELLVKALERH
Glycerol-3-phosphate dehydrogenase, mitochondrial, sequence (P43304 whole entry): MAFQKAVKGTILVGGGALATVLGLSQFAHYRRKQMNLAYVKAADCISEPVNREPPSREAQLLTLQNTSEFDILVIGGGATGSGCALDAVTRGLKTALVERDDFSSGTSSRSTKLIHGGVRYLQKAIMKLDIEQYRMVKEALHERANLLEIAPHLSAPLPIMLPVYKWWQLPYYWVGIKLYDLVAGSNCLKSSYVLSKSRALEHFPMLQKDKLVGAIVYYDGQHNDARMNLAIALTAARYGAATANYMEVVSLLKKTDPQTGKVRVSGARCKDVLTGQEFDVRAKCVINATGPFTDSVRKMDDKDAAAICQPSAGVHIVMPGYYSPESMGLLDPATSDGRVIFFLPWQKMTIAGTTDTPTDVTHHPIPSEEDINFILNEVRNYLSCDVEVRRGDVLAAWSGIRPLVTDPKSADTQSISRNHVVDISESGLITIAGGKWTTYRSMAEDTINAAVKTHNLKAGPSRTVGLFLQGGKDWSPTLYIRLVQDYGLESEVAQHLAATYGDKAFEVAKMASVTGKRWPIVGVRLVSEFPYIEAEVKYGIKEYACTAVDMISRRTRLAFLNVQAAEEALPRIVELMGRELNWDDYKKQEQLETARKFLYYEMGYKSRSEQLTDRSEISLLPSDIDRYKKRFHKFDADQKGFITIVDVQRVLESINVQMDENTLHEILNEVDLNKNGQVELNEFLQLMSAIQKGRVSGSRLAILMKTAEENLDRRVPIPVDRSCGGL
Stomatin-like protein 2, mitochondrial, sequence (Q9UJZ1 whole entry): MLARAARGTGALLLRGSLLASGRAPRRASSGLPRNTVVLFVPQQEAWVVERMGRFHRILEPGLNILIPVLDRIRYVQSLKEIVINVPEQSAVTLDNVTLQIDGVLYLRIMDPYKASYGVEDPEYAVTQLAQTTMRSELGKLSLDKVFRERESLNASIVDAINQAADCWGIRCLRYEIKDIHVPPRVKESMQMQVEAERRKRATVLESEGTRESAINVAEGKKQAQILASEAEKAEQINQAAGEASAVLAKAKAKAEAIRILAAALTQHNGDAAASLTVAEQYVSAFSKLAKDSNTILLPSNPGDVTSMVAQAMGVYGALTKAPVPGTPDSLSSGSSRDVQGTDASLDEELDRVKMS
ATP synthase F(0) complex subunit e, mitochondrial, sequence (P56385 whole entry, one chain of several): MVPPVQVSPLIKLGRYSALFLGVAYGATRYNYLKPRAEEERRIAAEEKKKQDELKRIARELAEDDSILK
14-3-3 protein zeta/delta, sequence (P63101 whole entry, stated change not applied): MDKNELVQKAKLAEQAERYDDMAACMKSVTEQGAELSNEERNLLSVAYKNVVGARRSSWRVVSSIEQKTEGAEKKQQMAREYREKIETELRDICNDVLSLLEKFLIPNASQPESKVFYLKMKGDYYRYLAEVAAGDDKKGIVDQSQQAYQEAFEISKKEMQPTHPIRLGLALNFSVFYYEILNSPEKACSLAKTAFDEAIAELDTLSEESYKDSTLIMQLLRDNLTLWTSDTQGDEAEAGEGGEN
B-cell receptor-associated protein 31, sequence (Q61335 whole entry): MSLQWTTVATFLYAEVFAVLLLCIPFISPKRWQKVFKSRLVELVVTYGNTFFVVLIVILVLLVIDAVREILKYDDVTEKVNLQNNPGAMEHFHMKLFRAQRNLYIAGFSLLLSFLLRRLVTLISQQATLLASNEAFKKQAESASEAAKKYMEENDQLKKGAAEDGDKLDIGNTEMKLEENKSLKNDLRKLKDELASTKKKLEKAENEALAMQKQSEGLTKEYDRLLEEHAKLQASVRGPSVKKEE
ATPase inhibitor, mitochondrial, sequence (Q9UII2 whole entry): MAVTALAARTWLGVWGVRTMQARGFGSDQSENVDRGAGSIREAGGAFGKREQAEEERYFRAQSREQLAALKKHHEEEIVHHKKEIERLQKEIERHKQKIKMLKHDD

ATP synthase F(1) complex subunit gamma, mitochondrial, P36542
yes: [1] | [2]

Malate dehydrogenase, mitochondrial, P40926
not listed: [1] | [2] | [26] | [27] | [28] | [29] | [30] | [31] | [32] | [33] | [34] | [35] | [36] | [37] | [38] | [39] | [40]
yes: all other assays above

B-cell receptor-associated protein 29, Q61334
yes: [26]

Prohibitin 1, P35232
yes: [27] | [28] | [29]

14-3-3 protein epsilon, P62259
yes: [30]

2-oxoglutarate dehydrogenase complex component E1, Q02218
yes: [31]

AP-1 complex subunit beta-1, O35643
yes: [32] | [33] | [34]

AP-3 complex subunit delta-1, O54774
yes: [35] | [36]

AP-2 complex subunit mu, Q96CW1
yes: [37]

ADP/ATP translocase 1, P48962
yes: [38]

Neurofilament medium polypeptide, P08553
yes: [39]

Trifunctional enzyme subunit alpha, mitochondrial, P40939
yes: [40] | [20]

From publication PMC11024108
